# Screening data: PubChem BioAssay, National Center for Advancing Translational Sciences (NCATS)
# Vif-A3F inh = inhibitors of Vif-A3F interaction. 390,000 compounds, 0.2% hits. HeLa A3F-eYFP + Vif (tagged APOBEC3F with the HIV-1 protein that degrades it), YFP fluorescence increase. Potency, µM (top dose mostly 46.1 µM), for inactives: at the top dose activity, negative = active; also: potency is read from the fitted curve at half-maximal effect; % of control where 0% means no effect; nearly all actives have a fitted effect of over 65% in size
#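 HeLa cells stably expressing Vif plus C-terminally eYFP-tagged A3F were seeded, incubated overnight at 37 deg C, dosed with compound, incubated overnight again at 37 deg C. Yellow fluorescence (Ex 488/Em 500-530) reported blocked Vif-mediated A3F-eYFP degradation.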
# Vif-APOBEC3G blk = Vif-A3G binding inhibition; Q9HC16; HeLa A3G-eYFP + Vif (tagged APOBEC3G with the HIV-1 protein that degrades it), YFP fluorescence, overnight; Potency, µM (top dose mostly 46.1 µM), inactives show at the highest dose activity, negative = active, hits mostly inhibitors; 410,000 compounds, 0.076% hits; AID 602310; also: potency is read from the fitted curve at half-maximal effect; % is scaled to controls: 0 for no effect and ±100 for the full control effect; nearly all actives have a fitted effect of over 60% in size
# Target sequence (Q9HC16 whole entry, looked up): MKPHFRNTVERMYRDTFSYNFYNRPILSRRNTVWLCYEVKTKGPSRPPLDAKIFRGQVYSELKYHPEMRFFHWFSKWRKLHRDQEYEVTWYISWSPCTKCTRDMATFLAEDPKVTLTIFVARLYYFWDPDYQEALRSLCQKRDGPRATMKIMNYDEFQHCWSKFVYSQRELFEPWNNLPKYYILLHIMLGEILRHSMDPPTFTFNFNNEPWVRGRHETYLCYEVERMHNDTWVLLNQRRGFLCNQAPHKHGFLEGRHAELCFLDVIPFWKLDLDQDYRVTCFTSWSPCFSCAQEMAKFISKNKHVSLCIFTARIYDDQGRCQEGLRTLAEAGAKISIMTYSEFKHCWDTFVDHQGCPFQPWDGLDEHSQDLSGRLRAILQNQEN
#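 HeLa cells stably expressing Vif and C-terminally eYFP-tagged A3G, seeded overnight at 37 deg C, then exposed to compound by pintool overnight at 37 deg C. Rise in yellow fluorescence (Ex 488/Em 500-530, Acumen) marks blocked Vif-driven A3G degradation.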
# IL-1B inflam inh = inhibitors of inflammasome signaling (IL-1 beta secretion); THP-1 LPS/ATP IL-1B secretion, AlphaLISA, 16 h; active compounds read low; activity change, % at 57.5 µM; 360,000 compounds, 4.7% hits; AID 743279; in the data active = activity change below about -50%; inconclusive = mostly about -30% to -49%; also: % is scaled to controls: 0 for no effect and ±100 for the full control effect
#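 Secreted IL-1B measured by AlphaLISA bead assay after 16 h compound exposure of THP-1 cells; compounds (final up to 57.5 uM) added 1 h before LPS (250 ng/mL) and ATP (1.25 mM) stimulation; lower signal means less secretion.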
# SW480 rereplic = DNA re-replication induction in SW480 cells; Potency, µM (doses to about 46.1 µM), without a hit: top-dose re-replication activation, hits mostly activators; AID 624297; SW480 DNA re-replication, Hoechst DNA content imaging, 48 h; 340,000 compounds, 1.8% hits; also: potency is read from the fitted curve at half-maximal effect; % of control where 0% means no effect; nearly all actives have a fitted effect of over 55% in size
#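 DNA re-replication was detected as more nuclei of elevated Hoechst intensity after 48 hr exposure to compound (23 nL pinned per well of 250 cells).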
# MCF10A rerep = inducers of DNA re-replication in MCF 10A breast cells | MCF 10A DNA re-replication, Hoechst nuclear intensity, 48 h | Potency, µM (highest dose often 46.1 µM), for inactives: at the highest dose activity, positive = re-replication, most hits filed as activators | 350,000 compounds, 2.9% hits; also: potency is read from the fitted curve at half-maximal effect; % of control where 0% means no effect; nearly all actives have a fitted effect of over 50% in size
# Giardia killer = kills Giardia lamblia; Giardia lamblia trophozoite viability; activity change, % at 7.66 µM, hits read low; 340,000 compounds, 0.15% hits; AID 540267; in the data active = activity change below about -80%; inconclusive = between about -30% and that limit;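 also: parasites exposed to compound for two days anaerobically before the ATP read; % is scaled to controls: 0 for no effect and ±100 for the full control effect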
#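 Trophozoite viability was measured as ATP-dependent luminescence, read 15-30 min after reagent addition. Before that, parasites at 100 cells/well were exposed to compounds for 48 h, anaerobically, at 37 deg C.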
# Numbers without * were called inactive; ? = inconclusive; . = not tested or not shown; ! = not active in a repeat; [ ] = another dose, or the depositor's remark. Sampled rows, rich in hits. Any-hit rate of the full collection: about 6.9%. Unless noted, calls follow the shape of the dose curve; as a rule, active = well fitted curve in the direction sought with a large enough effect; inconclusive = small, poorly fitted or top-dose-only effect, or another doubt; inactive = no such curve, though single readings can be large; an effect the other way counts as inactive or inconclusive.
SMILES,Vif-A3F inh,Vif-APOBEC3G blk,IL-1B inflam inh,SW480 rereplic,MCF10A rerep,Giardia killer
Cn1nnc2c(N3CCN(c4ccc(F)cc4)CC3)ncnc21,0%,1%,.,.,.,.
COc1cccc(N/C=C(\C#N)c2ccc(OCCCF)cc2)c1,.,1%,-52*,-2%[9.22 µM],-3%,4
Nc1ccc(N2CCCCC2)cc1N1CCCCC1,?,-18%,?,?,21µM*,2
Cc1ccc(C(=O)N2CCC(C(=O)c3ccc(F)cc3)CC2)cc1,6%,-3%,-1,-10%,1%,17
CC(Oc1ccc(Cl)cc1Cl)C(=O)NCCCCc1ccccc1 (centres undefined),-10%,-3%,-68*,0%,?,-1
COc1ccc(OCC(=O)Nc2nc(-c3ccc(Br)cc3)ns2)cc1,-4%,-2%,.,.,.,.
Cc1ccc(C(=O)N2CCN=C2SCc2ccc([N+](=O)[O-])cc2)cc1C,4%,-1%,-85*,2%,1%,20
N#Cc1cccc(Nc2c3c(nc4ccccc24)CCC3)c1,-1%,-1%,-59*,1%,?,1
S=C(NCc1ccccc1)N1CCn2cccc2C1c1cccnc1 (centres undefined),1%,-7%,16,14%,-9%,5
O=C(/C=C/c1cccs1)c1ccc(N2CCOCC2)cc1,-9%,1%,-69*,4%,?,?
c1ccc2c(c1)oc1c(N3CCOCC3)ncnc12,-10%,3%,-3,-3%,14%,7
CCCOc1ccc(N2C(=O)C/C(=C\c3ccccc3)C2=O)cc1,6%,2%,-12,-1%,2%,8
Cc1ccc2nc(-c3ccc(N)cc3)sc2c1,2%,-5%,-19,13%,21%,?
COc1cc2ncnc(N3CCN(C(=O)Nc4ccc(Oc5ccccc5)cc4)CC3)c2cc1OC,.,0%,.,.,.,.
O=C(Oc1ccc(Cl)c2cccnc12)c1ccco1,-7%,11µM*,64,?,7.3µM*,-19
CCCN(CCC)c1nc2ccccc2nc1C(C#N)C(=O)OC(C)COC (centres undefined),3%,-1%,-51*,-2%,?,8
O=C(O)c1ccc(N=NNc2cccc([N+](=O)[O-])c2)cc1,0%,-21%,-2,-9%,0%,3
COc1ccc(C2c3ccc4ccccc4c3Oc3ncn(CCN4CCOCC4)c(=N)c32)cc1OC (centres undefined),-9%,-5%,-52*,-3%,0%,15
O=C(NCc1cc(C(F)(F)F)ccc1Cl)c1cccc2c1C(=O)c1ccc(N3CCOCC3)cc1S2(=O)=O,10µM*,3%,9,-6%,?,0
C(=N\c1nc2ccccc2n1Cc1ccccc1)/c1cccs1,1%,0%,-68*,22%,-6%,-8
C=CC[C@@H](CC(=O)N(CCO)Cc1ccccc1)C(=O)N[C@H](COC(=O)[C@@H](CC=C)CC(=O)OC(C)(C)C)Cc1ccccc1,-3%,-8%,?,-5%,-24%,4
CCn1c(=N)n(CC(=O)c2cccc([N+](=O)[O-])c2)c2ccccc21,0%,-7%,-27,1%,0%,-27
CCc1sc(-c2cc3cccc(OC)c3oc2=O)nc1-c1cc(C)ccc1C,.,-2%,.,.,.,8
Cc1cc2cc(C)c3nnc(SCC(=O)NCc4ccco4)n3c2cc1C,-5%,-1%,-66*,2%,5%,-8
CCSc1ccccc1C(=O)n1nnc2ccccc21,-14%,-19%,10,?,16µM*,12
SMILES,Vif-A3F inh,Vif-APOBEC3G blk,IL-1B inflam inh,SW480 rereplic,MCF10A rerep,Giardia killer
CN(C)CCOC(=O)CCc1ccccc1,-4%,0%,5,-2%,0%,-1
Cc1cccc(NC(=O)Cn2c(=O)nc(-c3ccccc3)c3ccccc32)c1C,-4%,-5%,.,.,.,.
Cc1ccc(N(C(=O)CNC(=O)c2ccco2)C(C(=O)NC2CCCCC2)c2cccnc2)cc1 (centres undefined),0%,-2%,14,-125%,2%,7
Cc1nc2ccc(N)cc2c(=O)n1Cc1ccc(Cl)cc1,.,2%,0,11%[9.22 µM],6%,5
CCCCn1cnc2cc(NC(=O)c3cc(OC)c(OC)c(OC)c3)ccc21,-15%,-10%,.,.,.,.
COc1cc(OC)c(C(=O)Nc2ccncc2)cc1OC,0%,2%,-60*,?,18%,-6
O=C(Nc1cccc(NC(=O)c2ccccc2F)c1)c1ccccc1,2%,-5%,-54*,?,2%,8
COc1ccc(C2CC(c3ccc(C)cc3)=NN2C(=O)c2ccccc2)cc1 (centres undefined),0%,-12%,?,-7%,10%,-24
COC(=O)c1ccc(NC(=O)COc2ccccc2C(=O)Nc2ccccc2)cc1,.,1%,.,.,.,.
N#C/C(=C\C=C\c1ccccc1)C(=O)NCc1cccnc1,-1%,-1%,-89*,30%,?,-8
COc1ccc(-c2nc(C)c(CCNC(=O)c3ccc(F)c(F)c3)s2)cc1,5%,1%,.,.,.,.
O=C(Nc1ccc(N2CCCCC2)c(Cl)c1)c1ccc2c(c1)OCCO2,.,-3%,6,-2%[9.22 µM],?,19
COc1cc(NC(=O)C2CCCN(S(=O)(=O)c3ccc4c(c3)oc(=O)n4C)C2)c(C(=O)O)cc1OC (centres undefined),3%,2%,.,.,.,.
COc1ccc(S(=O)(=O)N(CC(=O)Nc2ccc(C)cc2)c2ccc(C)cc2)cc1OC,4%,-4%,.,.,.,.
CCc1ccc(C(=O)COC(=O)c2cc([N+](=O)[O-])ccc2N2CCOCC2)cc1,10%,-24%,-15,10µM*,4.6µM*,10
COC(=O)c1sc2cc([N+](=O)[O-])cc(SCC(C)C)c2c1N,10µM*,10µM*,3,-1%,2%,-5
Cc1ccc(-c2cccc(C(=O)NCc3ccccc3)n2)c2ccccc12,0%,-4%,-11,16µM*,?,-6
O=C(CCNS(=O)(=O)c1ccccc1)N1CCC(Cc2ccccc2)CC1,1%,2%,-50*,22%,4%,-11
